Several values for one entry are separate records, joined by “and”; a condition that tells them apart may be missing. Equal entries are not always repeated. Records with an inconclusive call do not appear. Activity calls are given as the source filed them. Unless noted, the call rests on the fitted dose curve; in most records, active means well fitted curve in the direction sought with a large enough effect; inconclusive means small, poorly fitted or top-dose-only effect, or another doubt; inactive means no such curve, though single readings can be large; an effect the other way counts as inactive or inconclusive.

For experiment [1], the target named is Cytochrome P450 2D6 (Homo sapiens) (UniProt P10635). In words: Cytochrome P450 family 2 subfamily D member 6 (CYP2D6) small molecule antagonists: luciferase biochemical (cell-free) qHTS assay (AID 1645840; active means well fitted curve in the direction sought with a large enough effect in the repeat runs; an effect the other way counts as inactive or inconclusive; further: nearly all actives have a fitted effect of over 55% in size; further: potency means the concentration at half of the fitted maximal effect). In outline:
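P450-Glo luminescent screen: recombinant CYP2D6 enzyme–proluciferin substrate mix preincubated with compound 10 min at room temperature, then NADPH regeneration added for 1 h at room temperature. Detection reagent added for 20 min; luciferin light read as relative luminescence units.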

In experiment [2] the target is Cytochrome P450 2C9 (Homo sapiens) (UniProt P11712). In words: Cytochrome P450 family 2 subfamily C member 9 (CYP2C9) small molecule antagonists: luciferase biochemical (cell-free) qHTS assay (AID 1645842; active means well fitted curve in the direction sought with a large enough effect in the repeat runs; an effect the other way counts as inactive or inconclusive; further: nearly all actives have a fitted effect of over 55% in size; further: potency means the concentration at half of the fitted maximal effect). In outline:
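Luminescence, after 20 min with luciferin detection reagent, reflected CYP2C9 turnover during a 1 h NADPH-driven reaction at 37C. Enzyme-substrate mix contained 0.4% bovine serum albumin and was preincubated with compound 10 min at room temperature.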

A short description of experiment [3]: Primary qHTS for inhibitors of nuclear receptor binding SET domain protein 2 (NSD2) in an isogenic RCH-ACV NSD2 p.E1099K mutant (9B) (AID 1645876; further: nearly all actives have a fitted effect of over 70% in size; further: potency means the concentration at half of the fitted maximal effect). (In qHTS, concentration-response curves come from the screen itself.)
The nature of experiment [4]: Primary qHTS for small molecule stabilizers of the endoplasmic reticulum resident proteome: Secreted ER Calcium Modulated Protein (SERCaMP) assay (AID 1508630). Further: potency means the concentration at half of the fitted maximal effect. In outline:
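GLuc-SERCaMP-expressing SH-SY5Y cells, pretreated 16 h with compound, are challenged with thapsigargin to empty ER calcium stores; after 4 h, coelenterazine is added directly to the medium and luminescence is imaged.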

Experiment [5] is described as follows: A High-Content qHTS Against Drug Library for the Identification of Small Molecules that Inhibit DYT1 Early Onset Primary Dystonia-Associated Cell Pathology (AID 1645839; calls by dose curve; further: series mostly up to about 46 µM). In outline: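 Flp-In T-REx 293 cells with tetracycline-inducible EGFP-delE hTOR1A (WT EGFP-hTOR1A as reference), 800 cells/well; compound added with tetracycline, 48 h at 37 C. Fixed, permeabilized cells imaged; %pathology (punctate TorsinA) primary, cell count counterscreen.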

Experiment [6] concerns the target N-terminal Xaa-Pro-Lys N-methyltransferase 1 (Homo sapiens) (UniProt Q9BV86). In words: Confirmatory qHTS for Inhibitors of N-terminal methyltransferase 1 (NTMT1): MTaseGlo Assay (AID 1645874). Further: potency means the concentration at half of the fitted maximal effect; nearly all actives have a fitted effect of over 65% in size. In outline: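 Compounds are incubated with 125 nM NTMT1 and 100 uM SAM for 15 min before the SPKRIA peptide (1 uM) starts a 30 min room-temperature methylation. SAH is measured by coupled luciferase luminescence and curves fitted to a Hill equation.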

Another experiment addresses Papain (Carica papaya) (UniProt P00784). In words: Primary qHTS assay for inhibitors of the protease papain (AID 1645873).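 Further: papain turnover of Z-FR-AMC read as the AMC fluorescence gain over 10 min; series mostly up to about 50 µM.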

Chain of Cytochrome P450 2C9 (Homo sapiens) (P11712 whole entry, looked up): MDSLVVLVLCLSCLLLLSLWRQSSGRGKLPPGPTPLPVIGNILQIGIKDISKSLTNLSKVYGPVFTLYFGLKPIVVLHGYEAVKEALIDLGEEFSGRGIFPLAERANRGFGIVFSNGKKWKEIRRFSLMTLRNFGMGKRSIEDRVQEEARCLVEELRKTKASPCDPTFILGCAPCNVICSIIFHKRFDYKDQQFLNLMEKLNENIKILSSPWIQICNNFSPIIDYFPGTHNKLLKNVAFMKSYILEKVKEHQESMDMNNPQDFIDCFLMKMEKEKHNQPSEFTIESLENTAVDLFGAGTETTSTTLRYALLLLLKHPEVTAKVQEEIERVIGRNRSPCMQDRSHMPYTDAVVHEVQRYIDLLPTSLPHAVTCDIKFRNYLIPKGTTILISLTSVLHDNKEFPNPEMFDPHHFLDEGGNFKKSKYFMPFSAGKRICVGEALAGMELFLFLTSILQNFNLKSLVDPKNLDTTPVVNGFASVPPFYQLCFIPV
Chain of Cytochrome P450 2D6 (Homo sapiens) (P10635 whole entry, looked up): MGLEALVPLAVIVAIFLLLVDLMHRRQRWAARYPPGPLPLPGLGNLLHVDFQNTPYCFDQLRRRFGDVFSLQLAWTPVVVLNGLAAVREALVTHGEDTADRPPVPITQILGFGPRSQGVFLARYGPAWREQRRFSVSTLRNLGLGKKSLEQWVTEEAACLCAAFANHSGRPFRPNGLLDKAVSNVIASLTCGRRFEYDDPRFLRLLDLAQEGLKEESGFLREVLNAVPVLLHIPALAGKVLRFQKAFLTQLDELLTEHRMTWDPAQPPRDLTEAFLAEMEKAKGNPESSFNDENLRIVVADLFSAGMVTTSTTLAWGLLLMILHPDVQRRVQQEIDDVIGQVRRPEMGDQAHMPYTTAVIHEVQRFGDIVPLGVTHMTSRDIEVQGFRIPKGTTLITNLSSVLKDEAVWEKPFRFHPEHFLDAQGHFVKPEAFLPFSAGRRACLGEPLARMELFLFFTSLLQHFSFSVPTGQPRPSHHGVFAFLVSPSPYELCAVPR
Chain of Papain (Carica papaya) (P00784 whole entry, looked up): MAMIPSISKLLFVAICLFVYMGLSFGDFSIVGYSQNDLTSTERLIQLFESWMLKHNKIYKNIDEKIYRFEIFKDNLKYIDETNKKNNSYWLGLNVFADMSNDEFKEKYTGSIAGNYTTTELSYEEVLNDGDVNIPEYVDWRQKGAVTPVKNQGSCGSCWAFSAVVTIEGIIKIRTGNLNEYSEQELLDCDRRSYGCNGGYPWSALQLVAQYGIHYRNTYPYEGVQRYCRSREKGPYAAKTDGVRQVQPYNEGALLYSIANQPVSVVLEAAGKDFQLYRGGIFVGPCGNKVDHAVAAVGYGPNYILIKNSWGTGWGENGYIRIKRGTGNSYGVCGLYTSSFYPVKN
Chain of N-terminal Xaa-Pro-Lys N-methyltransferase 1 (Homo sapiens) (Q9BV86 whole entry, looked up): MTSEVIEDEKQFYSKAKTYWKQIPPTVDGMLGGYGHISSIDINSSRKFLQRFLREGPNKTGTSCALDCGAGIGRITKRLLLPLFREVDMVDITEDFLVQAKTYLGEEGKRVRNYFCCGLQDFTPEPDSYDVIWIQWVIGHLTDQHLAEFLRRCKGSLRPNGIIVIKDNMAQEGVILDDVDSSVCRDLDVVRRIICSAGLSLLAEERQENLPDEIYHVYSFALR

For `Cc1cnc(C(=O)O)c[n+]1[O-]`, the Potency entry in experiment [1], in experiment [2] and in experiment [3] was “inactive” throughout.
Regarding `O=C(N[C@@H](c1ccccc1)[C@@H]1CCCCN1)c1cccc(C(F)(F)F)c1Cl`, the Potency result in experiment [4] was “inactive”. Moreover, in experiment [3], the Potency was 18.6 µM (active).
On the same counts, the results for `CC(=O)Nc1ccc([C@H](C)C(=O)Nc2ncc(C(C)C)s2)cc1` are “inactive” and 2.63 µM (active).
For `NC(=O)c1cccc(-c2cc(Nc3ccc(OC(F)(F)F)cc3)ncn2)c1`, the Potency in experiment [1] was 26.8 µM (active); in experiment [2], 15.1 µM (active); in experiment [3] it was 20.5 µM (active) and 14.8 µM (active).
With `COc1cc(N2CCC(N3CCN(C)CC3)CC2)ccc1Nc1ncnc(Nc2ccccc2S(=O)(=O)C(C)C)n1`, the Potency entry in experiment [1] and in experiment [2] was “inactive” throughout. In addition, the Potency in experiment [3] is 6.49 µM (active) and 9.34 µM (active).
Turning to `CC(C)(C)NC(=O)Nc1cccc(Nc2ncc(F)c(NC(C)(C)CO)n2)c1`, the Potency result in experiment [4] was “inactive”. Moreover, in experiment [3], the Potency was 5.78 µM (active).
The like results for `NC(=O)[C@@H](CCC(F)(F)F)N(Cc1ccc(-c2ncon2)cc1F)S(=O)(=O)c1ccc(Cl)cc1` were, in that order, “inactive” and 23.5 µM (active).
`O=C(O)Cc1cccc2ccccc12`: the Potency result in experiment [5], in experiment [1], in experiment [2] and in experiment [3] was “inactive” throughout.
As to `CO[C@@H](C(=O)N1Cc2[nH]nc(NC(=O)c3ccc(N4CCN(C)CC4)cc3)c2C1)c1ccccc1`, in experiment [4], the Potency entry was “inactive”. Besides, the Potency in experiment [3] is 73.1 nM (active) and 118 nM (active).
For the compound `CC#CCn1c(N2CCC[C@@H](N)C2)nc2c1c(=O)n(Cc1nc(C)c3ccccc3n1)c(=O)n2C`, the Potency result in experiment [4] and in experiment [3] was “inactive” throughout.
`CC(=O)N(C)C1(c2ccccc2)CCN(CCC[C@]2(c3ccc(Cl)c(Cl)c3)CCCN(C(=O)c3ccccc3)C2)CC1`: the Potency result in experiment [4] is “inactive”. The Potency in experiment [3] was 7.28 µM (active).
Take `COCCOc1nc(-c2ccc(Cl)c(Cl)c2)n(-c2ccc(NC(=O)CCl)cc2)n1`: the Potency in experiment [1] is 0.756 µM (active); in experiment [2], 4.77 µM (active); in experiment [3], 1.48 µM (active).
For the compound `CCOC(CN1C(=O)[C@](CC(=O)Nc2ccc(C)cc2)(NC(=O)Nc2ccc(C)cc2)c2ccccc21)OCC`, in experiment [4], the Potency result was “inactive”. In addition, in experiment [3], the Potency is 10.5 µM (active).
Regarding `CN(C)c1cc(NC(=O)CNC(C)(C)C)c(O)c2c1C[C@@H]1C[C@H]3[C@H](N(C)C)C(=O)C(C(N)=O)=C(O)[C@@]3(O)C(=O)C1=C2O`, the Potency entry in experiment [5] and in experiment [2] was “inactive” each time.
Regarding `Clc1cc(Cl)cc(CNc2ncncc2-c2ccc3c(c2)OCO3)c1`, the Potency entry in experiment [4] is “inactive”. Moreover, in experiment [3], the Potency was 13.2 µM (active).
On to `Cc1cccc(Nc2nc(-c3ccncc3)cs2)c1`, for which the Potency in experiment [1] was 0.849 µM (active); in experiment [2], 0.268 µM (active); in experiment [6], 2.82 µM (active); in experiment [3], 10.3 µM (active) and 11.8 µM (active).
In the case of `N[C@@]1(C(=O)O)CS(=O)(=O)[C@H]2[C@H](C(=O)O)[C@H]21`, the Potency result in experiment [4] and in experiment [3] was “inactive” each time.
With `O=C(O)CCc1nc(-c2ccccc2)c(-c2ccccc2)o1`, the Potency entry in experiment [5], in experiment [1], in experiment [2] and in experiment [3] was “inactive” in each case. Besides, in the experiment with Papain (Carica papaya), the compound was called inactive.
For the compound `C=C1C(=O)[C@@]23C(CC[C@@H]1[C@H]2O)[C@@]12CO[C@]3(O)[C@@H](O)[C@@H]1C(C)(C)CC[C@@H]2O` (stereo partly specified), the Potency result in experiment [4] is “inactive”. Further, the Potency in experiment [3] was 2.35 µM (active).
On the same counts, the results for `O=c1cc(N2CCOCC2)oc2c(-c3cccc4c3sc3ccccc34)cccc12` are “inactive” and 3.32 µM (active).
Consider `O=c1cc(CN2CCOCC2)occ1OCCCCCSc1ccnc2cc(C(F)(F)F)ccc12`, for which the Potency result in experiment [4] was “inactive”. For the same compound, in experiment [3], the Potency was 18.6 µM (active) and 9.16 µM (active).
With `CCCCCNC(=O)N1CCC(CN(Cc2ccc(Cl)cc2)Cc2ccc([N+](=O)[O-])s2)C1` (stereo unspecified), the Potency in experiment [1] was 2.39 µM (active); in experiment [2], 2.68 µM (active). Moreover, the Potency entry in experiment [3] was “inactive”.
Consider `Nc1ncnc2c1nc(Cl)n2[C@@H]1O[C@H](CO)[C@@H](O)[C@@H]1O`, for which the Potency result in experiment [4] was “inactive”. In experiment [3], the Potency was 18.6 µM (active).
For `CC(C)NCC(O)COc1cccc2[nH]ccc12` (stereo unspecified), the Potency result in experiment [5] and in experiment [3] was “inactive” throughout. Further, the call in the experiment with Papain (Carica papaya) was inactive.
Consider `COc1ccc(-n2c(C)c([N+](=O)[O-])c3ccc(O)cc32)cc1`, for which the Potency entry in experiment [4] and in experiment [3] was “inactive” each time.
In the case of `c1cc(-c2sc(-c3ccncc3)c(-c3ccncc3)c2-c2ccncc2)ccn1`, the Potency result in experiment [4] and in experiment [3] was “inactive” each time.
As to `CC(C)C(C)C=CC(C)C1CCC2C3=CC=C4CC(O)CCC4(C)C3CCC21C` (stereo unspecified), in experiment [4], the Potency was 1.49 µM (active). The Potency entry in experiment [3] is “inactive”.
Consider `C[N+](C)(C)CC(=O)O`, for which the Potency result in experiment [5], in experiment [1] and in experiment [3] was “inactive” in each case.
As for `CC(=O)N[C@@H](CS)C(=O)O`, the Potency result in experiment [5], in experiment [1], in experiment [2] and in experiment [3] was “inactive” in each case. The result in the experiment with Papain (Carica papaya) was inactive.
For the compound `CCS(=O)(=O)N1CC(CC#N)(n2cc(-c3ncnc4[nH]ccc34)cn2)C1`, the Potency result in experiment [1] and in experiment [2] was “inactive” each time. For the same compound, the Potency in experiment [3] is 18.6 µM (active).
Take `C[C@@H]1CCN(C(=O)CC#N)C[C@H]1N(C)c1ncnc2[nH]ccc12`: in experiment [2], the Potency result is “inactive”.
Still for that read-out and setting: next, `CC1CCC(C(=O)N(c2cc(C#CC(C)(C)C)sc2C(=O)O)C2CCC(O)CC2)CC1` (stereo unspecified): “inactive”.
For `O=C(Nc1ccccc1-c1cn2c(CN3CCNCC3)csc2n1)c1cnc2ccccc2n1`, the Potency in experiment [6] is 33.9 µM (active).
